Data on 21 molecules can be found in PubChem BioAssay (NCI).

This is part of a sample that, as a whole, favours compounds with a hit. Of some 79,000 tested, about 15% had one in any assay. A number with no mark means an inactive call. Calls of active or inactive are those of the source. Rule as the data show it: active = growth inhibition above about 70%; inactive = the rest. Where a SMILES comes first, the peptide text is derived from it. The star is where a group is joined. Boc = CC(C)(C)OC(=O)*

The nature of assay [1]: NCI Yeast Anticancer Drug Screen. Data for the rad50 strain (AID 155).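 Also: 0% = growth of vehicle-only cultures of the same strain.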 Particulars: S. cerevisiae rad50 strain growth inhibition; at 50.0 µM; stronger effect = higher value. In short, it runs like this:
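A DNA repair-deficient yeast mutant serves as the test organism; compound-induced growth inhibition is calculated against vehicle-treated cells.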

The nature of assay [2]: NCI Yeast Anticancer Drug Screen. Data for the mec2-1 strain (AID 157). The settings on record: S. cerevisiae mec2-1 strain, at 50.0 µM, stronger effect = higher value. In short, it runs like this: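 Vehicle-treated cultures served as reference for growth inhibition of compound-exposed mec2-1 yeast.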
A short description of assay [3]: NCI Yeast Anticancer Drug Screen. Data for the sgs1 mgt1 strain (AID 161).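 Also: 0% = growth of cultures given vehicle only.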 Particulars: S. cerevisiae sgs1 mgt1 strain, at 50.0 µM, stronger effect = higher value. In short, it runs like this:
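Inhibition of yeast growth, normalised to vehicle-treated controls, is reported for a strain bearing genetic alterations in DNA damage repair.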

The nature of assay [4]: NCI Yeast Anticancer Drug Screen. Data for the cln2 rad14 strain (AID 165).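 Also: 0% = growth equal to vehicle treated cultures.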 The settings on record: S. cerevisiae cln2 rad14 strain, at 50.0 µM, stronger effect = higher value. Summed up:
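Each compound was tested on cln2 rad14 yeast. Inhibition of growth was calculated against vehicle-exposed controls.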

Assay [5] can be described thus: NCI Yeast Anticancer Drug Screen. Data for the bub3 strain (AID 167). The settings on record: S. cerevisiae bub3 mutant strain, at 50.0 µM, stronger effect = higher value. In short, it runs like this: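 Inhibition values come from growth of compound-treated mutant yeast normalised to vehicle-treated controls.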
The nature of assay [6]: NCI Yeast Anticancer Drug Screen. Data for the mlh1 rad18 strain (AID 175). Particulars: S. cerevisiae mlh1 rad18 strain growth inhibition; at 50.0 µM; stronger effect = higher value. Summed up: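 Vehicle-treated cultures served as the reference for growth inhibition in a yeast strain carrying DNA damage repair alterations exposed to each compound.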

On to `CCOC(=O)c1cnc(NCCCNc2ncc(C(=O)OCC)c(=O)[nH]2)[nH]c1=O`, for which the growth inhibition in assay [1] was -2.65%; in assay [2], 4%; in assay [3] it was -2.6%; in assay [4], -44.9%; in assay [5], 3.8%; in assay [6] it was 10.3%.
In the case of `c1ccc(C2=NC(c3ccccc3)(c3ccccc3)N=C2c2ccccc2)cc1`, the growth inhibition in assay [1] is 2.75%; in assay [2], 10.7%; in assay [3] it was -11.2%; in assay [4], -10.1%; in assay [5] it was -8.55%; in assay [6], 2.5%.
Consider `CC(=O)OCC1OC(n2c3c(c(-c4ccc(Cl)cc4)c(C#N)c2=S)C(=O)CC(C)(C)C3)C(OC(C)=O)C(OC(C)=O)C1OC(C)=O` (stereo unspecified), for which the growth inhibition in assay [1] was 16.1%; in assay [2] it was -10.9%; in assay [3], 12.6%; in assay [4] it was -5.25%; in assay [5], 23.4%; in assay [6], -37.5%.
With `O=C(O)C1CCCCC1C(=O)Nc1nc2ccccc2[nH]1` (stereo unspecified), the growth inhibition in assay [1] is -18.6%; in assay [2], -17.1%; in assay [3], -12.7%; in assay [4], -16.7%; in assay [5], -57.9%; in assay [6], -10.6%.
Regarding `CCOC(=O)/C=C(\Nc1ccc(C(c2ccccc2)(c2ccccc2)c2ccccc2)cc1)C(=O)OCC`, the growth inhibition in assay [1] was 38.2%; in assay [2], 9.9%; in assay [3], 32%; in assay [4] it was 20.2%; in assay [5], -7.3%; in assay [6], 27.1%.
For `CCOC(=O)c1ccc(CS(=O)c2ccccc2)c([N+](=O)[O-])c1` (stereo unspecified), the growth inhibition was 14.7% in assay [1]; -4.75% in assay [2]; 20.6% in assay [3]; 3.55% in assay [4]; 58.1% in assay [5]; 18.2% in assay [6].
On to `CCc1n[nH]c(=O)n1/N=C/c1c(O)ccc2ccccc12`, for which the growth inhibition in assay [1] is 0.45%; in assay [2], 10.8%; in assay [3], 1.05%; in assay [4], 9.05%; in assay [5], 6%; in assay [6] it was 18.9%.
Turning to `Cc1ccc(S(=O)(=O)N(CCO)CC(C)O)cc1` (stereo unspecified), the growth inhibition in assay [1] is -15.9%; in assay [2] it was -24.1%; in assay [3] it was -23.2%; in assay [4], -13%; in assay [5] it was -24.1%; in assay [6], -26.8%.
For the molecule `OC(c1ccc(Cl)cc1)c1nc2ccccc2[nH]1` (stereo unspecified), the growth inhibition in assay [1] is 40.8%; in assay [2] it was 18.4%; in assay [3], 35.5%; in assay [4], 15.9%; in assay [5], 19.1%; in assay [6], 33.5%.
Take `O=C(Nc1ccccc1Cl)NC1CCCCC1`: the growth inhibition in assay [1] was 5.1%; in assay [2] it was -0.55%; in assay [3], 5.35%; in assay [4], 18.7%; in assay [5] it was 17.1%; in assay [6], 5.8%.
Turning to `CC(C)NC(=O)OCc1c(COC(=O)NC(C)C)c(-c2ccc(Cl)c(Cl)c2)n2c1C[C@@H](O)C2`, the growth inhibition was 17.3% in assay [1]; 20% in assay [2]; 21.5% in assay [3]; 38.4% in assay [4]; 11.5% in assay [5]; -44.4% in assay [6].
With `CC(NC(=O)C(NC(=O)OC(C)(C)C)C(C)C)C(=O)N1CCCC1C(=O)O` (stereo not drawn) (Boc-Val-Ala-Pro-OH; configuration not given here), the growth inhibition in assay [1] was -38.4%; in assay [2], -52.5%; in assay [3], -41%; in assay [4], -28.7%; in assay [5] it was -20.6%; in assay [6], -38.4%.
Take `O=c1cnn2c(n1)sc1ccc3ccccc3c12`: the growth inhibition in assay [1] was -11.8%; in assay [2], -0.9%; in assay [3] it was -15.4%; in assay [4], 0.65%; in assay [5] it was 26.5%; in assay [6], 40.4%.
With `O=C(O)c1c(F)c(F)c(-c2c(F)c(F)c(C(=O)O)c(C(=O)O)c2F)c(F)c1C(=O)O`, the growth inhibition in assay [1] is 1.5%; in assay [2] it was 5.5%; in assay [3], -5%; in assay [4] it was 7.05%; in assay [5], 0.55%; in assay [6], -6.45%.
In the case of `O=S(=O)(CSc1ccccc1)c1ccccc1`, the growth inhibition in assay [1] was -21.9%; in assay [2], -33.1%; in assay [3], -16.6%; in assay [4], -8.35%; in assay [5], -25.6%; in assay [6], -39.1%.
As to `O=C(O)COc1ccccc1OCC(=O)O`, the growth inhibition was 17.4% in assay [1]; 7.3% in assay [2]; -8.6% in assay [3]; 0.6% in assay [4]; -0.1% in assay [5]; 1.2% in assay [6].
With `COc1cccc(C2c3cc4c(cc3OC(N3CCCC3)C2C)OCO4)c1O` (stereo unspecified), the growth inhibition in assay [1] was 13.6%; in assay [2] it was -18.6%; in assay [3], 3.3%; in assay [4], -19.8%; in assay [5], 12.3%; in assay [6] it was -11.1%.
Turning to `COC1=CC(=O)c2nc3ccccc3c3ccnc1c23`, the growth inhibition in assay [1] was 87% (active); in assay [2], 76.1% (active); in assay [3] it was 83.2% (active); in assay [4] it was 51.2%; in assay [5], 87.3% (active); in assay [6], 87.2% (active).
For the molecule `CCOc1ccc(NC(=O)c2ccccc2O)cc1`, the growth inhibition in assay [1] is 26.9%; in assay [2] it was 14%; in assay [3], 17.7%; in assay [4], -9.05%; in assay [5], 17.3%; in assay [6], 43.3%.
Take `CN(C)CC1CCCCCCC1=O` (stereo unspecified): the growth inhibition is -6.45% in assay [1]; 12.7% in assay [2]; -8.55% in assay [3]; -8.1% in assay [4]; -8.85% in assay [5]; 12.8% in assay [6].
As to `C/C(CC(=O)Nc1ccc(C)cc1)=N\NC(N)=S`, the growth inhibition was -13.5% in assay [1]; -7.7% in assay [2]; 3.45% in assay [3]; 8.3% in assay [4]; -1% in assay [5]; -19.6% in assay [6].
